G9a inh: qHTS Assay for Inhibitors of Histone Lysine Methyltransferase G9a; hit rate 8.8% among 350,000; G9a H3K9 monomethylation, AlphaScreen, 2 h; Potency, µM (titrated, usually from 102 µM), inactives show at the highest dose activity, negative = inhibition, hits mostly inhibitors; Histone-lysine N-methyltransferase EHMT2 (Homo sapiens), Q96KQ7; further: on the % scale 0 is the no-effect control and ±100 the full control effect; nearly all actives have a fitted effect of over 75% in size
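Compounds were preincubated with 20 nM G9a for 15 min, after which biotinylated H3K9 peptide (500 nM) and SAM (20 uM) started a 2 h room-temperature reaction. Monomethylated product was quantified by antibody-based AlphaScreen chemiluminescence.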
GLS inh: qHTS for Inhibitors of Glutaminase (GLS); Potency, µM (highest dose often 45.5 µM), for inactives: at the top dose activity change, negative = inhibition, actives largely listed as inhibitors; hit rate 0.21% among 410,000; GLS enzymatic activity, qHTS titration; Glutaminase kidney isoform, mitochondrial (Homo sapiens), O94925; further: on the % scale 0 is the no-effect control and ±100 the full control effect
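Assay buffer: 45 mM KH2PO4 pH 8.2, 0.02% Tween-20. hKGA acts on L-glutamine (1 mM solution added); product glutamate is reported by an oxidase/peroxidase Amplex Red coupling, with fluorescence taken at baseline and 30 min.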
L3MBTL1 inh: qHTS Assay for the Inhibitors of L3MBTL1 | AlphaScreen L3MBTL1–H3K9me1 peptide binding | hit rate 0.66% among 230,000 | AID 485360, 2010 | Potency, µM (top dose mostly 57.1 µM), for the others: at the highest dose activity, negative = inhibition, usual class: inhibitors; further: on the % scale 0 is the no-effect control and ±100 the full control effect; nearly all actives have a fitted effect of over 60% in size
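AlphaScreen proximity signal between nickel-chelate acceptor and streptavidin donor beads (final 10 ug/mL) reports binding of 50 nM L3MBTL1 to 75 nM biotin-H3 K9me1 peptide; complex incubated with compounds 30 min at room temperature; cefsulodin titration as control.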
HP1b binding inh: HTS for Inhibitors of HP1-beta Chromodomain Interactions with Methylated Histone Tails; Chromobox protein homolog 1 (Homo sapiens), P83916; AlphaScreen HP1-beta / biotin-H3K9me3 peptide binding; Potency, µM (top dose mostly 114 µM), for the others: at the highest dose activity change, negative = inhibition, hits mostly inhibitors; hit rate 0.56% among 390,000; further: nearly all actives have a fitted effect of over 70% in size
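Compound inhibition of the preformed complex between 50 nM HP1-beta and 50 nM biotinylated H3K9me3 peptide was read by AlphaScreen. Buffer was PBS pH 7.4 with 0.01% Tween-20. Incubations ran 30 min at room temperature, with 10 ug/mL donor/acceptor beads.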
BAZ2B inh: qHTS Assay for Inhibitors of BAZ2B; Potency, µM (doses to about 114 µM), inactives show at the highest dose activity change, negative = inhibition, actives largely listed as inhibitors; AlphaScreen BAZ2B-H3K14Ac peptide displacement; Bromodomain adjacent to zinc finger domain protein 2B (Homo sapiens), Q9UIF8; hit rate 4.4% among 360,000; further: on the % scale 0 is the no-effect control and ±100 the full control effect; nearly all actives have a fitted effect of over 60% in size
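BAZ2B 50 nM plus b-H3(5-23)K14Ac 50 nM, PBS pH 7.4/0.01% Tween-20, 30 min RT; compound added (max 110 uM), 30 min RT; streptavidin donor/Ni-chelate acceptor beads 10 ug/mL final, 20 min dark; AlphaScreen read.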
JMJD2A Tudor: qHTS Assay for Inhibitors of JMJD2A-Tudor Domain. Potency, µM (titrated, usually from 114 µM), inactives show top-dose activity change, negative = inhibition, most hits filed as inhibitors. AlphaScreen JMJD2A-Tudor / H3K4me3 peptide binding. Lysine-specific demethylase 4A (Homo sapiens), O75164. hit rate 4.4% among 390,000; further: on the % scale 0 is the no-effect control and ±100 the full control effect; nearly all actives have a fitted effect of over 50% in size
Active calls of the source: *; ? = inconclusive; nt = not tested or not shown; [ ] = dose if it differs, or a comment. This is a sample that favours compounds with a hit; in the whole collection about 10% have one here. The call rests on the fitted dose curve; in most records, active means well fitted curve in the direction sought with a large enough effect; inconclusive means small, poorly fitted or top-dose-only effect, or another doubt; inactive means no such curve, though single readings can be large; an effect the other way counts as inactive or inconclusive. Potency means the concentration at half of the fitted maximal effect.

SMILES | G9a inh | GLS inh | L3MBTL1 inh | HP1b binding inh | BAZ2B inh | JMJD2A Tudor
O=C(Nc1ccc(F)c(Cl)c1)N1CCC(CN2CCc3ccccc3C2)CC1 | -40%[59 µM] | 1% | nt | 3% | -8% | -20%
O=C(O)CCCN1C(=O)/C(=C/c2cn(-c3ccccc3)nc2-c2cccs2)SC1=S | ? | ? | nt | ? | 45µM* | 14µM*
C=C1C(n2cnc3c(=O)[nH]c(N)nc32)C[C@H](O)[C@H]1CO (some centres not stated) | -36%[12.7 µM] | 11% | nt | nt | nt | nt
COc1ccc(C(c2c(O)cc(C)n(Cc3ccco3)c2=O)N2CCCCC2)cc1OC (configuration not stated) | 0%[59 µM] | 6% | nt | 19%[57 µM] | 0% | -9%
O=[N+]([O-])c1cc(S(=O)(=O)Nc2ccc(Cl)cc2)ccc1N/N=C/c1ccncc1 | -25% | 5% | 1% | 0% | -15% | -17%
O=C1CC(Nc2ccc(N3CCOCC3)cc2)C(=O)N1c1cccc(C(F)(F)F)c1 (configuration not stated) | 14µM* | 9% | ? | -15% | 56µM* | ?
Cc1ccc(NC(=O)CSc2nccn2C2CCCC2)cc1 | -11%[59 µM] | 5% | nt | 15% | -29% | -20%
C1=CC2c3ccccc3NC(c3ccncc3)C2C1 (configuration not stated) | 1.6µM* | -11% | ? | ? | ? | 45µM*
O=C1Nc2cc(C(F)(F)F)ccc2N2CCCCC12 (configuration not stated) | 50µM* | -2% | nt | 49% | -14% | 0%
COc1ccccc1CNC(=O)CCCn1c(=O)c2cccn2c2ccccc21 | 9%[59 µM] | 6% | nt | 88% | 4% | -31%
O=C(CSc1nnc(Nc2ccccc2)s1)NCc1ccco1 | -22%[59 µM] | 26% | -7% | 1% | nt | -15%
O=C(Cn1ncc2c(Cl)cccc21)NCc1cccc(Br)c1 | -24%[59 µM] | -5% | nt | 26% | -20% | 2%
COc1cccc(CNC(=O)CSc2ccc(-c3ccccn3)nn2)c1 | -5% | 8% | nt | 21% | 13µM* | ?
CCn1c(-c2ccccc2SC)n[nH]c1=S | 14µM* | 2% | 0% | 7% | -15% | ?
O=C1c2cccnc2C(Nc2ccc(F)c(Cl)c2)N1Cc1cccs1 (configuration not stated) | 50µM* | 4% | nt | 17% | ? | -10%
Cc1nn(C)c(Oc2cccc(Cl)c2)c1C#N | 23% | ? | -17% | 17% | 8% | 20µM*
Cc1[nH]n2c(=O)c3c(nc2c1-c1ccc(F)cc1)CCCC3 | 5% | 14% | 4% | 19% | -4% | -11%
CN(CC1(C)CCCO1)S(=O)(=O)c1ccc(Cl)c(S(N)(=O)=O)c1 (configuration not stated) | nt | -2% | nt | nt | nt | nt
O=C1COc2ccc(-c3cc(-c4ccc(F)cc4)c4c(n3)-c3ccccc3OC4)cc2N1 | 11%[59 µM] | 0% | nt | 19% | -7% | -3%
CCn1c(CSc2nc3ccccc3s2)nnc1SCC(=O)c1ccc2c(c1)OCCO2 | ? | 5% | -4% | 29% | 3% | 79µM*
CC(C)CNC(=O)Nc1cc(C(=O)NCc2ccc(C(C)C)cc2)ccc1N1CCCC1 | 11%[12.7 µM] | -5% | nt | 13% | -16% | -13%
CCOC(=O)c1cnc2ccccc2c1Nc1cc(C(=O)O)ccc1C | 50µM* | 1% | nt | 49% | -1% | -3%[11.4 µM]
O=C1c2ccccc2C(=O)c2c1ccc(C(=O)N1CCCCC1)c2NCCO | 18%[59 µM] | 0% | -5% | -23% | -5% | -19%
O=C(NCc1ccccn1)c1ccc(/C=N/O)nc1 | -5% | 23% | -4% | 23% | 45µM* | 18µM*
CCOC(=O)N1CCC(c2[nH][nH]c(=O)c2C)CC1 | 40µM* | -4% | nt | 33% | 1% | -19%
SMILES | G9a inh | GLS inh | L3MBTL1 inh | HP1b binding inh | BAZ2B inh | JMJD2A Tudor
O=C(CCBr)Nc1cccc2cccnc12 | nt | nt | nt | 7% | nt | 79µM*
COC(=O)c1ccc(NC2c3ncccc3C(=O)N2Cc2cccs2)cc1 (configuration not stated) | ? | 5% | nt | 24% | -3% | -8%
C=C(C)C(=O)N1CC2(CC(c3cccc(NC(=O)/C=C\C=C/C)c3)=NO2)C[C@H]1C(N)=O (some centres not stated) | ? | 3% | nt | -22% | -17% | 11µM*
CC(C)CN(CC(C)C)C(=O)C1CCCN(S(=O)(=O)c2ccc3c(c2)oc(=O)n3C)C1 (configuration not stated) | 8%[59 µM] | -7% | nt | 59% | 0% | -1%
CCO/C=C1\C(=O)N(c2ccccc2)C(=O)c2ccccc21 | 25µM* | -6% | -6% | 25% | ? | -28%
COc1ccc(NC(=O)C(c2ccc(C)cc2)N(C)C(=O)/C=C\c2ccc3c(c2)OCO3)cc1 (configuration not stated) | -43%[59 µM] | -12% | nt | -5% | -24% | ?
COc1ccc(C)cc1NC(=O)CSc1ccc(-c2ccco2)nn1 | 40µM* | 1% | nt | -22% | ? | ?
COc1nc(C#N)nc(N2CCCCC2)n1 | nt | nt | nt | 25%[57 µM] | nt | -9%[57.1 µM]
COc1ccc(/C=C/C(=O)NC(=S)NNC(=O)c2cc(OC)c(OC)c(OC)c2)cc1 | nt | 19% | nt | 6% | 9% | -27%
Cc1ccc(CSc2sc(C(=O)c3ccccc3)c(N)c2C#N)cc1 | -33%[59 µM] | -3% | nt | 81% | 19% | 20%
O=c1cnc2cncnc2n1Cc1ccccc1 | 6%[0.501 µM] | nt | nt | nt | nt | nt
NC(=O)c1ccc(OCc2ccccc2)nc1 | nt | -2% | nt | 13% | nt | -10%
CCOc1cc(C2C(C(=O)Nc3ccccc3)=C(C)Nc3ncnn32)cc(Br)c1O (configuration not stated) | 10µM* | 5% | nt | 12%[57 µM] | 79µM* | ?
CCN(CC)S(=O)(=O)c1ccc(OC)c(NC(=O)c2ccc(N3CCCC3=O)cc2)c1 | -1%[59 µM] | 8% | 3% | 41% | 9% | 5%
CCOc1ccccc1NC(=O)c1nc2nc(C)cc(C(F)F)n2n1 | -11%[59 µM] | 5% | nt | 37% | 1% | -13%
CCC(Nc1ncnc2ccc(-c3c(C)noc3C)cc12)c1ccccc1 (configuration not stated) | nt | nt | nt | nt | nt | -33%

Source: PubChem BioAssay (National Center for Advancing Translational Sciences (NCATS))
